Sampled rows, rich in hits. Any-hit rate of the full collection: about 5.5%.
FBPA coupling cs = coupling enzyme interference in Giardia aldolase counter-screen. coupling enzyme system counterscreen, AmpLite Red fluorescence. activity change, negative = inhibition, % at 58.2 µM, hits read low. actives 0.67% (n = 290,000); in the data active = activity change below about -30%
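Activity here indicates interference with the coupling reaction, not aldolase inhibition. Compounds at 57.5 uM final met coupling enzymes for 10 min at RT; substrate and AmpLite Red detection followed, with a 525/598 nm fluorescence read after 20 min.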
Giardia killer = kills Giardia lamblia; Giardia lamblia trophozoite viability; activity change, % at 7.66 µM, hits read low; actives 0.15% (n = 340,000); AID 540267; in the data active = activity change below about -80%; inconclusive = between about -30% and that limit;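 also: parasites exposed to compound for two days anaerobically before the ATP read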
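ATP-content bioluminescence gauges trophozoite survival. Cells (100/well) receive compound and incubate anaerobically for 48 hrs at 37 deg C; detection reagent follows for 15-30 min at room temperature.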
Sfp PPTase inh = inhibitors of Bacillus subtilis Sfp phosphopantetheinyl transferase. Q9F4F7. Biochemical Sfp PPTase activity, qHTS. Potency, µM, without a hit: largest response in the series, negative = inhibition, hits mostly inhibitors. actives 3.5% (n = 310,000);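 also: the enzyme is Sfp with the accession as filed and its product quenches rhodamine fluorescence; potency is read from the fitted curve at half-maximal effect; 0% = enzyme reaction without inhibitor and -100% = no enzyme wells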
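With Hepes-Na pH 7.6 buffer containing 10 mM MgCl2, Sfp (15 nM) modified BHQ-2-YbbR (12.5 uM) using rhodamine-CoA (5 uM). Two reads 30 minutes apart at 525/598 nm yielded each well's rate.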
ELG1 DNA repair = ELG1-dependent DNA repair inhibition; Potency, µM (series often up to 46.1 µM), for inactives: at the highest dose activity change, negative = inhibition, hits mostly inhibitors; HEK293T ELG1-luciferase reporter, luminescence, 16 h; DNA damage induced by 5-fluorouridine; actives 2.3% (n = 330,000); also: potency is read from the fitted curve at half-maximal effect; nearly all actives have a fitted effect of over 55% in size
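Overnight (16 hr) co-exposure of 2,000 cells/well to 5-fluorouridine and compound at 37 °C preceded detection. Luciferase was quantified via ONE-Glo luminescence; loss of signal denotes inhibition.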
* = called active by the depositor; ? = inconclusive; . = no result shown; ! = not confirmed by another sample. Unless noted, calls follow the shape of the dose curve; as a rule, active = well fitted curve in the direction sought with a large enough effect; inconclusive = small, poorly fitted or top-dose-only effect, or another doubt; inactive = no such curve, though single readings can be large; an effect the other way counts as inactive or inconclusive. Unless noted, % is scaled to controls: 0 for no effect and ±100 for the full control effect.

SMILES | FBPA coupling cs | Giardia killer | Sfp PPTase inh | ELG1 DNA repair
Cn1nc(C(F)(F)F)c(C#N)c1N1CCN(c2ccccc2)CC1 | -6 | 1 | 9% | 9.2µM*
CC(C)(C)c1ccc(OCCOc2ccc(C(C)(C)C)cc2NC=O)c(NC=O)c1 | -7 | 9 | 56µM* | ?
CC1S/C(=N/N=C/c2ccco2)N(Cc2ccc(F)cc2)C1=O (stereo not given) | -4 | -2 | -7% | 15%
COc1ccc(/C=C/C(=O)Nc2ccc(N3CCOCC3)cc2)cc1 | 1 | 8 | 11% | 8%
CN(C1=C(NC(=O)c2ccccc2)C(=O)c2ccccc2C1=O)C1CCS(=O)(=O)C1 (stereo not given) | -62* | -21 | 20µM* | 9.2µM*
CN(Cc1cccs1)C(=O)C1CC(=O)N(Cc2ccccc2)C1 (stereo not given) | . | -15 | . | 2%
O=C(c1ccc2c(=O)n(C3CCCC3)c(=S)[nH]c2c1)N1CCCCCC1 | 0 | 3 | -3% | 1.8µM*
Cn1c(SCC(=O)Nc2ccc3c(c2)OCCO3)nnc1-c1ccccn1 | 0 | 9 | 6% | 3%
COc1ccc(S(=O)(=O)NC2CC(=O)N(c3ccccc3)C2)cc1C (stereo not given) | . | 4 | . | -6%
CCOc1cc(N2CCOCC2)c(OCC)cc1NC1=NCCCCC1 | -32* | -5 | 5% | -9%
CC(C)Cc1nnc(NC(=O)c2ccc(S(=O)(=O)N3CCCC3)cc2)s1 | . | 6 | . | 9%
C[C@H](NS(=O)(=O)c1ccccc1)C(=O)N1CCN(C(c2ccccc2)c2ccccc2)CC1 | . | -12 | . | 26µM*
CNC(=S)N/N=C/c1ccc(-c2cccc(C(=O)O)c2)o1 | 0 | -15 | ? | ?
O=C(NC1CC1)C1CCN(C2CCN(C(=O)c3c(F)cccc3Cl)CC2)CC1 | 2 | 16 | 8% | -2%
CCC(C)(C)NC(=O)c1ccc(S(=O)(=O)N(C)c2ccccc2OC)cc1 | 2 | -1 | -5% | .
Cc1cc(C(=O)NNC(=S)NCc2ccccc2)no1 | 1 | -6 | 16% | 3%
Cc1ccc(CN2CCSc3ccc(C(=O)NCc4ccccn4)cc32)cc1 | -2 | -1 | 50µM* | 3%
CCC(C(=O)Nc1nc(C)c(C)s1)c1ccccc1 (stereo not given) | 1 | 20 | 50µM* | -18%
O=C(CNC(=O)c1cccc(F)c1)N/N=C/c1cc(Br)ccc1OC(=O)/C=C/c1ccco1 | -4 | -8 | 6% | 4%
O=C1CC(N2CCC(Cc3ccccc3)CC2)C(=O)N1CCc1ccccc1 (stereo not given) | 0 | -16 | 56µM* | -2%
O=C(Nc1ccc(F)cc1)c1cn(-c2ccccc2)nc1-c1ccncc1 | 4 | 11 | -2% | 21µM*
CCCCCn1c(=O)[nH]c2cc(C(=O)N3CCN(c4ccc(C(C)=O)cc4)CC3)ccc2c1=O | 4 | -5 | 9% | 5.8µM*
C=CCNC(=S)N/N=C(\C)c1cccc(OC)c1 | 1 | -4 | 5% | 1%
COc1ccc2cc(CN(CC3CCCO3)C(=S)Nc3ccccc3)c(=O)[nH]c2c1 (stereo not given) | -2 | 2 | -12% | 8.2µM*
CCOC(=O)C1CCN(CC(=O)Nc2c(C(=O)OC)[nH]c3ccc(Cl)cc23)CC1 | 0 | 0 | 15% | 21µM*
SMILES | FBPA coupling cs | Giardia killer | Sfp PPTase inh | ELG1 DNA repair
CN(Cc1ccccc1)C1CCN(Cc2ccccc2[N+](=O)[O-])CC1 | 1 | 11 | 79µM* | -10%
Cc1c(C(=O)Nc2ccc(S(=O)(=O)N(C)C3CCN(C)CC3)cc2)oc2c(Cl)cccc12 | . | 18 | . | -21%
O=c1cnc2cnc(Oc3cccc(Cl)c3)nc2n1C[C@H]1CCCO1 | -1 | . | 0% | .
CCC1CCCCN1C(=O)COC(=O)c1cccs1 (stereo not given) | . | -24 | . | 29%
C[C@H](CO)N1C[C@H](C)[C@@H](CN(C)C(=O)Nc2ccc3c(c2)OCO3)Oc2c(NC(=O)Nc3ccccc3)cccc2C1=O | . | -13 | . | 6.5µM*
CCCc1cc(=O)n(-c2nc3ccccc3s2)[nH]1 | 5 | -5 | -1% | 21µM*
CC(=O)c1cccc(Nc2nc(-c3ccccc3)nc3ccccc23)c1 | 1 | 11 | -25% | 23µM*
Cc1ccc(C)c2[nH]c(=O)c(CN(CCN3CCOCC3)Cc3nnnn3CC3CCCO3)cc12 (stereo not given) | 0 | 11 | ? | 16µM*
CC(Sc1ccccc1)C(=O)NNC(=O)c1ccncc1 (stereo not given) | . | 10 | . | 11%
CC(=O)Nc1ccc(S(=O)(=O)Oc2ccccc2N2CCCCC2)cc1 | -7 | 17 | -4% | 8.2µM*
COc1ccccc1-c1nc(-c2ccccc2)nc(N2CCN(C)CC2)c1C#N | 3 | 0 | -7% | 21µM*
COc1ccc(CNC(=O)c2ccc3c(c2)N(C)C(=O)CS3=O)cc1 (stereo not given) | 4 | -5 | 45µM* | -5%
CCc1cc2c(=O)n(Cc3ccco3)c(SCC(=O)N3CCCc4ccccc43)nc2s1 | 0 | 4 | 45µM* | ?
C[C@@H]1O[C@@H](Oc2c(-c3cc(O)c(O)c(O)c3)oc3cc(O)cc(O)c3c2=O)[C@H](O)[C@H](O)[C@H]1O | -7 | 5 | 32µM*! | 7%
CC1(C)Cc2c(c(N3CCOCC3)nc3sc4c(NN)ncnc4c23)CS1 | 1 | 15 | 22% | ?
CNC(=O)[C@H](C)/C=C/C(NC(=O)OCc1ccccc1)c1ccc(C(=O)OC)cc1 (stereo not given in full) | -1 | . | 23% | .
Cc1ccc(CNc2ccc3c(c2)OCO3)cc1 | -37* | -5 | 56µM* | .
NCCc1cnc(-c2cccc(C(F)(F)F)c2)[nH]1 | -5 | . | 4% | .
CC(=O)N1CCOc2ccc(S(=O)(=O)NC[C@H]3O[C@@H](n4cnc5c(N)ncnc54)[C@H](O)[C@@H]3O)cc21 | . | -8 | . | 14%
O=C(NC12CC3CC(CC(C3)C1)C2)c1cnccn1 | -6 | -12 | -7% | 10%
CCNC(=S)NNC(=O)c1cc(C)on1 | 2 | -6 | 56µM* | -7%
S=c1[nH]c2ccc(Cc3ccc4[nH]c(=S)[nH]c4c3)cc2[nH]1 | 0 | 6 | 28µM* | ?
O=C(c1ccccc1)C1(c2ccccc2)OC1c1ccccc1 (stereo not given) | . | -5 | . | .
Cc1ccc(NC(=O)C2CCCN(c3ncnc4c3nc3n4CCCCC3)C2)nc1 (stereo not given) | -3 | 5 | 7% | 3.3µM*
CCC1NC(=O)C(NC(=O)c2ncccc2O)C(C)OC(=O)C(c2ccccc2)NC(=O)C2CC(=O)CCN2C(=O)C(Cc2ccccc2)N(C)C(=O)C2CCCN2C1=O (stereo not given) | . | . | 0% | .
